Measured values: PubChem BioAssay AID463173 (ICCB-Longwood Screening Facility, Harvard Medical School, 2010)
The whole screen tested about 52,000 compounds, of which about 4,300 (8.3%) were called active. This is one part of a sample in which actives are shown more often than they occur. Values without a mark were called inactive. Rule as the data show it: active = survival mostly below about 52% (no sharp cut-off); inactive = mostly above about 56%.

system: DeltatarO mutant; assay: S. aureus survival, RN4220 and DeltatarO strains – OD600, teichoic acid synthesis inhibitors, primary screen (AID 463173); settings: S. aureus RN4220 wild type/DeltatarO growth, OD600, 18 h, active compounds read low, screened at 18.75 µg/mL (by protocol)

SMILES	survival
COc1cccc(-c2nc(CS(=O)(=O)CC(=O)NCCc3ccc(Cl)cc3)c(C)o2)c1	63%
CCOC(=O)c1ccc(NC(=O)c2noc3c2CCCC3)cc1	0% (active)
COc1ccc(-c2cc(C(=O)NCc3ccc(C)cc3)c3cc(C(C)C)ccc3n2)cc1	76%
CC(=O)c1ccc(NC(=O)COc2ccccc2-c2nc(C)no2)cc1	95%
COC(=O)c1cc2oc(C)cc2n1Cc1ccc(Br)cc1F	75%
Cc1cc(Br)ccc1NC(=O)c1coc(=O)c2ccccc12	90%
CCc1ccc(-n2nc(C)c3c(C(=O)Nc4cc(C)ccc4C)cc(C)nc32)cc1	60%
Cc1ccccc1OCc1ccc(-c2nc(C#N)c(NCCCN(C)C)o2)o1	59%
COc1ccc(NC(=O)c2oc3ccccc3c2NC(=O)c2cc(=O)c3cc(Cl)ccc3o2)cc1	54%
COc1ccc(N(CC(C)C)S(=O)(=O)c2nnc(NC(=O)c3cccs3)s2)cc1	42% (active)
COc1cc(NC(=O)C2CCN(c3cnccn3)CC2)cc(OC)c1	79%
Clc1ccc(-c2noc3ncnc(NC4CCCCC4)c23)cc1	21% (active)
O=C(NC1CCCCC1)C(c1ccco1)N(Cc1ccccc1)C(=O)Cn1nnc2ccccc21 (stereo not given)	69%
Cc1ccc2nc(-c3ccc(C)o3)c(Nc3ccc4c(c3)OCCO4)n2c1	72%
O=C1C2C3C=CC(C3)C2C(=O)N1c1ccc(-c2nc3ccccc3o2)cc1 (stereo not given)	89%
COc1ccc(NC(=O)Cn2c(=O)n(-c3ccc(C)c(C)c3)c(=O)c3c4c(sc32)CCCCC4)cc1Cl	76%
COc1cc2ccccc2cc1C(=O)Nc1ccc2oc(-c3ccc(F)cc3)nc2c1	43% (active)
O=C(CN1C(=O)COc2ccc(S(=O)(=O)Nc3ccccc3)cc21)NCc1ccccc1Cl	102%
CCOC(=O)c1ccc2ncc(C(=O)OCC)c(NCCc3ccc(OC)c(OC)c3)c2c1	53%
O=C(NC1CCCC1)C(c1ccccc1)N(Cc1ccccc1F)C(=O)c1ccco1 (stereo not given)	102%
COc1ccc(NS(=O)(=O)c2ccc3c(c2)CCN3C(=O)C2CC2)cc1OC	86%
COc1ccc(CNC(=O)c2cc3ccccn3n2)c(OC)c1	71%
CCOC(=O)c1cc2c(=O)n3ccccc3nc2n(CC2CCCO2)c1=NC(=O)c1cccc(C(F)(F)F)c1 (stereo not given)	97%
COc1ccccc1N1CCN(Cc2cc(COC(C)C)c3cccnc3c2O)CC1	84%

SMILES	survival
COc1ccc(CCNC(=O)c2cc3c(-c4ccccc4F)nn(C)c3s2)c(OC)c1	85%
Cc1cc(F)ccc1NC(=O)Cn1nc(N2CCN(c3ccccc3)CC2)ccc1=O	80%
COc1ccc(N2CCN(C(=O)CN3C(=O)COc4ccc(S(=O)(=O)N5CCC(C)CC5)cc43)CC2)cc1	81%
Cc1cccc(OCCn2c(-c3ccc(Cl)cc3)nc3ccccc3c2=O)c1	105%
Cc1ccc(-c2nc(C)c(CCNS(=O)(=O)c3ccc(F)c(C(F)(F)F)c3)s2)cc1	-4% (active)
Cc1c(C(=O)N2CCC(C)CC2)c(S(=O)(=O)NCc2ccc(Cl)cc2)c(C)n1C	128%
O=C(COc1ccc(Cl)cc1)OCc1cc(=O)n2nc(C3CC3)sc2n1	83%
O=C(c1cccn1-c1nnc(N2CCCC2)s1)N1CCN(c2ccc(F)cc2)CC1	118%
CC(C)(C)C1CCc2c(sc(NC(=O)c3ccccc3F)c2C(=O)N2CCCCC2)C1 (stereo not given)	-5% (active)
CCc1ccc(S(=O)(=O)Nc2cccc(-c3ccc(OC)nn3)c2)s1	76%
Cc1ccc(C(C)C)c(OCCCn2c(=O)oc3ccccc32)c1	-3% (active)
Cc1ccc(Nc2ncnc3onc(C)c23)cc1Cl	67%
CCC(=O)/C=C1/Sc2ccc(C)cc2N1CC	97%
CCOc1ccc(C2C(C(=O)Nc3ccccc3)=C(C)Nc3nc(SCc4cc(C)ccc4C)nn32)cc1 (stereo not given)	123%
CCc1cccc(NC(=O)Cn2c(=O)n3nc(-c4cccc(F)c4)nc3c3ccccc32)c1	52% (active)
CC1CCCCN1c1nc(-c2ccc(C(C)(C)C)cc2)nc2ccccc12 (stereo not given)	3% (active)
O=C(c1ccc2c(c1)N(Cc1ccc(Cl)cc1)C(=O)c1ccccc1S2(=O)=O)N1CCc2ccccc21	120%
CCn1c(SCC(N)=O)nc2ccccc2c1=O	102%
CCOc1ccccc1-c1cc(C(=O)N/N=C(\C)c2ccco2)[nH]n1	85%
Cc1ccc(NC(=O)C(Cc2ccccc2)n2cccc2)c(C)c1 (stereo not given)	67%
COc1ccc(CCNC(=O)c2cc(=O)c3c(C)cc(C)cc3o2)cc1OC	57%
O=C(NCCCN1CCN(c2ccc(F)cc2)CC1)c1cnn(-c2ccc(F)cc2)c1-n1cccc1	70%
COCCNC(=O)C1CCN(C(=O)c2cc3sccc3n2Cc2ccc(Cl)cc2)CC1	110%
Cc1cccc(-c2cc3nc4c(c(N5CCCC5)n3n2)CCCC4)c1	123%

SMILES	survival
O=C(NCCCN1CCCCCC1)c1ccc2c(c1)sc1nc(-c3ccccc3)cn12	44% (active)
O=C(/C=N/O)NCCN1CCCCC1	98%
Cc1cccc(OCc2cc(=O)n3c4c(sc3n2)CCCC4)c1C	131%
Cc1ccc(Nc2c(-c3ccsc3)nc3c(C)cccn23)cc1	20% (active)
CCOc1ccc(NC(=O)CC2C(=O)N(c3cccc(C)c3)C(=O)N2Cc2ccco2)cc1 (stereo not given)	83%
COc1ccc(NCc2cccn2-c2nnc(N3CCOCC3)s2)c(OC)c1	78%
CCOC(=O)c1c(C)[nH]c(C)c1S(=O)(=O)NCC(=O)Nc1cc(Cl)ccc1OC	-4% (active)
COc1cc(OC)cc(-c2nc3n(n2)C(c2ccccc2F)C(C(=O)Nc2cccnc2)=C(C)N3)c1 (stereo not given)	45% (active)
COc1ccc(N(Cc2cc3ccccc3[nH]c2=O)C(=O)c2cccc(Cl)c2)cc1	87%
COc1ccc(CC(=O)Nc2sc3c(c2C(=O)Nc2cccc(Cl)c2)CCCCC3)cc1	59%
COc1ccc(Cl)cc1NC(=O)C(OC)c1ccccc1 (stereo not given)	83%
COc1ccc(Nc2oc(/C=C/c3ccc(OC)c(OC)c3)nc2C#N)cc1	73%
O=C(CC1N=C2c3ccccc3N=C(SCc3ccc(F)cc3)N2C1=O)NCCc1ccccc1 (stereo not given)	85%
O=C(CSc1nc(-c2ccc(F)cc2)[nH]c1-c1ccc(F)cc1)Nc1ccc2c(c1)OCCO2	76%
O=C(CCSCc1ccc(Cl)cc1)N1CCN(c2ccccc2F)CC1	77%
Cc1ccccc1Nc1c(-c2ccco2)nc2c(C)cccn12	25% (active)
COc1cc(C2CC(=O)c3c([nH]c(C(=O)OCC4CCCCC4)c3C)C2)cc(OC)c1OC (stereo not given)	82%
O=C1c2ccccc2C(=O)N1c1ncn[nH]1	94%
CCN(CC)c1ccc(C=C2C(=O)c3ccccc3C2=O)c(O)c1	74%
CCOCCCNC(=O)c1ccc(-n2c(-c3ccccc3)cc3c2CCCCC3)cc1	49%
COc1ccccc1N1CCN(C(=O)c2cc3c(=O)oc4ccccc4c3s2)CC1	169%
CC1=C(C(=O)OCC2CCCCC2)C(c2cccc(F)c2F)CC(=O)N1 (stereo not given)	95%
